# Test results published in ChEMBL document CHEMBL2218924, “A broad activity screen in support of a chemogenomic map for kinase signalling research and drug discovery” (Biochem J, 2013).
# Experiments:
# [1] = biological target: T1, Protein kinase C zeta type (Homo sapiens) (UniProt Q05513); conditions: at 1 µM
# T1 sequence (whole entry): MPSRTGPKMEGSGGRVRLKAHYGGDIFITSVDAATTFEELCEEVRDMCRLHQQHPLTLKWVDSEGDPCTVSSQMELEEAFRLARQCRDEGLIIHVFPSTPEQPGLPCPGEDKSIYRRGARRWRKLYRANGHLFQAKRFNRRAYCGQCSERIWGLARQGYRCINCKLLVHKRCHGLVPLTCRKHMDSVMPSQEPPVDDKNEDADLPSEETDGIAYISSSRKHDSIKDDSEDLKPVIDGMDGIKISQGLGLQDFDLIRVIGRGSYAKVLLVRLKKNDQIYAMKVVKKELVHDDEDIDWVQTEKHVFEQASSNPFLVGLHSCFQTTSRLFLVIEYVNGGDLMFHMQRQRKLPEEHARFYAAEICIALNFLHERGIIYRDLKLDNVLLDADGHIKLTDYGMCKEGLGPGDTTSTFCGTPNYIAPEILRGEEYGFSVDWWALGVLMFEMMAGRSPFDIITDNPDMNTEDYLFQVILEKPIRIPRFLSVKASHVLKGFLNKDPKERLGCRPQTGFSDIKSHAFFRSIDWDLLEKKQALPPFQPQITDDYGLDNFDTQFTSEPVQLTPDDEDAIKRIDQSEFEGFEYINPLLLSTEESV
# [2] = biological target: T2, Mitogen-activated protein kinase kinase kinase 5 (Homo sapiens) (UniProt Q99683); conditions: at 10 µM
# T2 sequence (whole entry): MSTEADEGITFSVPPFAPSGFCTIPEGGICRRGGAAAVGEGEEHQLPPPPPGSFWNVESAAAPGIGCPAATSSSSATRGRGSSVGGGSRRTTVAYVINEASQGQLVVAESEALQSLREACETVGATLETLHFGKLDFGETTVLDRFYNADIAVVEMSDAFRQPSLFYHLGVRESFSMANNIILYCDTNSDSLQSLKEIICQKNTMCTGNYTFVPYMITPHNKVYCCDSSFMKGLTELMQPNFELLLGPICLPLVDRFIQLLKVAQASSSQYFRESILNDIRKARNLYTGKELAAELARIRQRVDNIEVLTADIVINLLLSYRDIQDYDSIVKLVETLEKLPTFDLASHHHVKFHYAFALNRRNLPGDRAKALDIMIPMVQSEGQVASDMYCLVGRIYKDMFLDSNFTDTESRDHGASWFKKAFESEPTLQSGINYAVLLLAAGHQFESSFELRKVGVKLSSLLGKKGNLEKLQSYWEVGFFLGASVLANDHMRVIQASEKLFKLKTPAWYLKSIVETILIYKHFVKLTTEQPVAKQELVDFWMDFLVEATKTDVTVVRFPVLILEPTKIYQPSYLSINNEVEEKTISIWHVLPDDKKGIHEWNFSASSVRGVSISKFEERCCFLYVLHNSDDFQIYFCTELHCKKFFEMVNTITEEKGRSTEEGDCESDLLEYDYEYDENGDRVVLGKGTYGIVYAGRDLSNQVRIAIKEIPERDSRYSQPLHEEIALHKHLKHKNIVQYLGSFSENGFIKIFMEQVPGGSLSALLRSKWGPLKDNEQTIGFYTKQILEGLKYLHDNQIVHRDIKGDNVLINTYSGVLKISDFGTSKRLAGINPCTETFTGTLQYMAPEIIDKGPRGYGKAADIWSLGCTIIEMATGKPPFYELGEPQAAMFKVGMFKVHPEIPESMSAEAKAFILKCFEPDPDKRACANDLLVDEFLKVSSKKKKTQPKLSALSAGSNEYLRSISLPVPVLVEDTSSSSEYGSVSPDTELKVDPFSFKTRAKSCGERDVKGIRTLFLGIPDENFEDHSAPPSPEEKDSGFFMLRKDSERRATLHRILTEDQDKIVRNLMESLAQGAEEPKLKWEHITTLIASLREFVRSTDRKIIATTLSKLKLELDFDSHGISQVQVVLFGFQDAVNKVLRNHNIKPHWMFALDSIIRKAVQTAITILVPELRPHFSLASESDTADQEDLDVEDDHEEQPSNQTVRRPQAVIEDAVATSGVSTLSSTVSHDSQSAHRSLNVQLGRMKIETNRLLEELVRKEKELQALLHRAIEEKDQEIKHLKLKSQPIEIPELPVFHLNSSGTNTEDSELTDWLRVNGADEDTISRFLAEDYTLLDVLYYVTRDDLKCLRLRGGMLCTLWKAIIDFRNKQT
# [3] = biological target: Tyrosine-protein kinase ABL1 (Homo sapiens) (UniProt P00519); conditions: at 1 µM
# Chain of Tyrosine-protein kinase ABL1 (Homo sapiens) (P00519 whole entry): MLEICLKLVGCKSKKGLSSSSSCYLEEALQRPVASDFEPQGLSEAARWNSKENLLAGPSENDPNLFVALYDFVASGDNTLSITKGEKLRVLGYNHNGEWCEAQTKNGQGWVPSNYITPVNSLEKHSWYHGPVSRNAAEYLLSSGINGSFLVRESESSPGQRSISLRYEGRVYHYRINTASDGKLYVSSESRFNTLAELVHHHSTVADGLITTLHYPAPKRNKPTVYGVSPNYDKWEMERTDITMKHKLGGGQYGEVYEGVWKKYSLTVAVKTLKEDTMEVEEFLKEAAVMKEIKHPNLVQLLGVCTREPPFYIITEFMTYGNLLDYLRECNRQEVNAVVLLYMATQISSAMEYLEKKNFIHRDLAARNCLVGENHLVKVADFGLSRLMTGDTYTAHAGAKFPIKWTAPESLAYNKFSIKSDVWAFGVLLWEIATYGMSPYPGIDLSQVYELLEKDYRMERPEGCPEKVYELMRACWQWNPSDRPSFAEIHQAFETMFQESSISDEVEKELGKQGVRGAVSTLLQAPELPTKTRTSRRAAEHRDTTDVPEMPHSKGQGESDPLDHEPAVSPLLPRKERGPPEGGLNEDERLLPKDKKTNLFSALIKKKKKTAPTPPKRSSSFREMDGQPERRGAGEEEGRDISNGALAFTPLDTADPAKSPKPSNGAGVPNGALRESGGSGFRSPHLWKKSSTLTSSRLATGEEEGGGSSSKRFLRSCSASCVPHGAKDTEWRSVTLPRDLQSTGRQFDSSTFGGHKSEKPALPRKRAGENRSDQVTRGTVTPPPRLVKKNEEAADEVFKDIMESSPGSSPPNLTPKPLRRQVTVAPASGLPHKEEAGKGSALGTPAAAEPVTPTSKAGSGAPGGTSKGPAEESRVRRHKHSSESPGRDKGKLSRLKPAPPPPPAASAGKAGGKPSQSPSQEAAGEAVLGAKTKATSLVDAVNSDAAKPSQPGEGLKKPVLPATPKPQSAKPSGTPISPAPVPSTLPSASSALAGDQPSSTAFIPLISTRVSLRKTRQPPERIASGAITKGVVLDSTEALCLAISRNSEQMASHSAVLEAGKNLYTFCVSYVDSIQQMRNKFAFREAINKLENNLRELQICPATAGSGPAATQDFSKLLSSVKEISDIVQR
# [4] = biological target: Tyrosine-protein kinase ABL1 (Homo sapiens) (UniProt P00519); conditions: at 10 µM
# [5] = biological target: Tyrosine-protein kinase ABL2 (Homo sapiens) (UniProt P42684); conditions: at 1 µM
# Chain of Tyrosine-protein kinase ABL2 (Homo sapiens) (P42684 whole entry): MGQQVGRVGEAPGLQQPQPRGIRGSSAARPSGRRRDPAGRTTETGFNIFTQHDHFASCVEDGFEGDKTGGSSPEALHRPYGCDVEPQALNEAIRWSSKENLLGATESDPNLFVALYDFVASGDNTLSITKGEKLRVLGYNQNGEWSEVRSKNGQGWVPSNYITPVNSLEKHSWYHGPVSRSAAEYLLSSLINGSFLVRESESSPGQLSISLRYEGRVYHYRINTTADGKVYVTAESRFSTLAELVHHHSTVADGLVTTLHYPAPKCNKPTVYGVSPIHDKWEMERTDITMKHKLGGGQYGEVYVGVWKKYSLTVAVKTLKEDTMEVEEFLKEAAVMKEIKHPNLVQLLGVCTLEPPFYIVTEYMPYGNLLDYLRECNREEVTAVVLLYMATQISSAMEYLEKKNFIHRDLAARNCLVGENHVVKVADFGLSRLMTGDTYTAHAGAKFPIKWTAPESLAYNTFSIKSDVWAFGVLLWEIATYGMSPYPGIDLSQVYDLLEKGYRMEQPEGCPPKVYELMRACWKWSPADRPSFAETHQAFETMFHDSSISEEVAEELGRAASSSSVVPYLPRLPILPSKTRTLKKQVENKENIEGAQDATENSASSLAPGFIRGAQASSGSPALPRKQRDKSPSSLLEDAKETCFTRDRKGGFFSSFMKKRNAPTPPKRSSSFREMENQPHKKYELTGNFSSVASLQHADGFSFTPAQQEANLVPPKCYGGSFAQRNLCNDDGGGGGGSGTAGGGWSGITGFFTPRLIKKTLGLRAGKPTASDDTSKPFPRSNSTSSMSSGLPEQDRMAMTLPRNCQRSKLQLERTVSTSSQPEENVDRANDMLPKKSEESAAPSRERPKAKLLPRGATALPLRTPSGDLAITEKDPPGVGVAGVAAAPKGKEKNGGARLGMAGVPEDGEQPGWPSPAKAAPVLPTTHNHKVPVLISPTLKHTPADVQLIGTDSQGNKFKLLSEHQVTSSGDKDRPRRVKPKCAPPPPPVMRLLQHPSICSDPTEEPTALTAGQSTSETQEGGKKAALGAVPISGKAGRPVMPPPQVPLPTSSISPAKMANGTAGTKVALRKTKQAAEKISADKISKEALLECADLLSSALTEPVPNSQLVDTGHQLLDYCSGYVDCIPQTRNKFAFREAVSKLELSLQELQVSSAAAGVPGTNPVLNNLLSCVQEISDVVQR
# [6] = biological target: Tyrosine-protein kinase ABL2 (Homo sapiens) (UniProt P42684); conditions: at 10 µM
# [7] = biological target: T3, Aurora kinase A (Homo sapiens) (UniProt O14965); conditions: at 1 µM
# T3 sequence (whole entry): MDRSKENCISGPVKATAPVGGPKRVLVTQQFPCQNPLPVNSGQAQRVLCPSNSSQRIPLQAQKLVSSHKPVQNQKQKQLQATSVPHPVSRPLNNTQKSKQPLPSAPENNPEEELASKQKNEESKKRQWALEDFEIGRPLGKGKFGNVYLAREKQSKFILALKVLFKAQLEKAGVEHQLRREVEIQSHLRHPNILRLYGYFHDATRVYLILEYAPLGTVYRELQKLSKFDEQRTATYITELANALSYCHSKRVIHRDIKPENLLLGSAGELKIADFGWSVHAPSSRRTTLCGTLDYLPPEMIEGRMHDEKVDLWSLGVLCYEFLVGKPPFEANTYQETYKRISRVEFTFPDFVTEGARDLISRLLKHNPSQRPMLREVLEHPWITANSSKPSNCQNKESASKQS
# [8] = biological target: T3, Aurora kinase A (Homo sapiens); conditions: at 10 µM
# [9] = biological target: Aurora kinase B (Homo sapiens) (UniProt Q96GD4); conditions: at 1 µM
# Chain of Aurora kinase B (Homo sapiens) (Q96GD4 whole entry): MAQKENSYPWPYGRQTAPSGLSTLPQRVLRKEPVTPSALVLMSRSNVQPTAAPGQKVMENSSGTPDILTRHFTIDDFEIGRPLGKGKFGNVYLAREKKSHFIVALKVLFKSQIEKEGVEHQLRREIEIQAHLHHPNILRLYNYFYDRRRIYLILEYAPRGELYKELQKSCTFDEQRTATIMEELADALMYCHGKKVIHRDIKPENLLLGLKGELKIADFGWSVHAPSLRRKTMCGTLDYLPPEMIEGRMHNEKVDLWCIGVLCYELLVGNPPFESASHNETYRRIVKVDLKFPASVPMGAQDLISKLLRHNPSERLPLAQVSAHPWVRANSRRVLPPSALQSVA
# [10] = biological target: Aurora kinase B (Homo sapiens) (UniProt Q96GD4); conditions: at 10 µM
Compound,residual activity [1],residual activity [2] [%],residual activity [3] [%],residual activity [4] [%],residual activity [5] [%],residual activity [6] [%],residual activity [7] [%],residual activity [8] [%],residual activity [9] [%],residual activity [10] [%]
N#C/C(=C(\N)Sc1ccc(N)cc1)c1ccccc1C(F)(F)F,105% (inactive),103,94,87,88,82,75,70,26,15
Cc1ccc(NC2=CC(=O)c3sc(C)nc3C2=O)cc1,100% (inactive),116,99,82,122,91,116,96,104,68
COc1ccc(OC)c2c(=S)c3ccccc3[nH]c12,104% (inactive),97,97,89,116,84,116,90,93,52
Cn1nc2c3c(cccc31)C(=O)c1ccccc1-2,102% (inactive),29,101,70,102,86,79,74,75,6
Oc1c2ccccc2c2c3c(cccc13)N=N2,110% (inactive),5,83,56,87,72,19,2,1,0
O=C1NC(=O)c2c1c1c3ccccc3[nH]c1c1[nH]c3cc(Br)ccc3c21,98% (inactive),86,98,82,109,87,93,75,5,4
c1ccc2c(-c3ccncc3)c[nH]c2c1,94% (inactive),77,98,100,110,72,99,76,92,70
Ic1cccc(CSc2nnc(-c3ccncc3)o2)c1,101% (inactive),86,87,70,112,71,83,80,77,42
CCN(CC)C(=O)c1ccc(Nc2nc(OCC3CCCCC3)c3nc[nH]c3n2)cc1,96% (inactive),24,46,6,52,9,1,5,-1,0
O=c1cc(-c2cccc3c2Sc2ccccc2S3)oc(N2CCOCC2)c1,107% (inactive),98,99,89,97,90,101,120,105,92
CC#CC(=O)Nc1cc2c(Nc3ccc(F)c(Cl)c3)ncnc2cn1,97% (inactive),94,92,91,118,74,106,108,114,85
O=Nc1c(-c2c(O)[nH]c3ccccc23)[nH]c2ccccc12,101% (inactive),7,49,16,30,28,7,0,1,-2
Nc1n[nH]c2nnc(-c3c(-c4ccccc4)nn4ccccc34)cc12,116% (inactive),100,64,19,66,18,105,92,91,41
NC(=O)c1ccc2[nH]c(-c3ccc(Oc4ccc(Cl)cc4)cc3)nc2c1,99% (inactive),61,106,130,128,95,88,86,68,34
CC[n+]1c(/C=C/N(C)c2ccccc2)n(-c2ccccc2)c2ccc(-c3nc4ccccc4s3)cc21,107% (inactive),102,115,146,112,85,117,139,139,91
CN(C)c1ccc(/C=C2\C(=O)Nc3ccccc32)cc1,118% (inactive),99,100,87,103,89,56,26,13,4
CCOc1cc2ncnc(Nc3cccc(Br)c3)c2cc1OCC,104% (inactive),115,48,5,36,4,55,46,56,7

Compound,residual activity [1],residual activity [2] [%],residual activity [3] [%],residual activity [4] [%],residual activity [5] [%],residual activity [6] [%],residual activity [7] [%],residual activity [8] [%],residual activity [9] [%],residual activity [10] [%]
O=C1c2ccccc2-[n+]2ccc3c([nH]c4ccccc43)c21,98% (inactive),92,102,102,111,87,101,89,93,52
COc1cc2ncnc(Nc3ccc(Oc4ccccc4)cc3)c2cc1OC,108% (inactive),73,61,75,82,93,52,30,28,9
Cn1cc(/C=C2\C(=O)Nc3ccc(S(N)(=O)=O)cc32)c2ccccc21,101% (inactive),7,57,22,57,31,-4,4,3,0
N#Cc1cnc2cnc(NCc3cccnc3)cc2c1Nc1ccc(F)c(Cl)c1,103% (inactive),65,98,84,82,55,31,24,3,1
COc1ccc(CNc2nc(N(CCO)CCO)nc3c2ncn3C(C)C)cc1,105% (inactive),85,100,73,113,76,89,96,95,73
O=C1NC(=O)/C(=C\c2ccc3nccnc3c2)S1,104% (inactive),80,100,81,89,86,94,46,71,39
O=C1Nc2ccccc2/C1=C1/Nc2ccccc2/C1=N\OCCC(O)CO (stereo not given),95% (inactive),29,61,43,45,18,7,3,-1,-1
Cn1cnc2cc3c(Nc4cccc(Br)c4)ncnc3cc21,99% (inactive),107,29,10,42,14,78,45,45,6
CO[C@H]1C[C@@H]2CC[C@@H](C)[C@@](O)(O2)C(=O)C(=O)N2CCCC[C@H]2C(=O)O[C@H]([C@H](C)C[C@@H]2CC[C@@H](O)[C@H](OC)C2)CC(=O)[C@H](C)/C=C(\C)[C@@H](O)[C@@H](OC)C(=O)[C@H](C)C[C@H](C)/C=C/C=C/C=C/1C,96% (inactive),96,91,139,119,118,87,118,92,73
Nc1ccc2ncnc(NCCc3ccc(Oc4ccccc4)cc3)c2c1,108% (inactive),80,100,101,104,78,102,110,41,11
COc1cccc(-c2cc(=O)c3ccccc3o2)c1N,111% (inactive),112,111,92,115,74,122,107,113,103
CO[C@H]1[C@@H](OC)C[C@H](C)[C@@H](OC)C2=CC(=O)C=C(NC(=O)/C(C)=C/C=C/[C@H](OC)[C@@H](OC(N)=O)/C(C)=C/[C@@H]1C)C2=O,104% (inactive),99,94,68,111,105,77,86,72,68
O=C1NC(=O)c2cc(Nc3ccc(F)cc3)c(Nc3ccc(F)cc3)cc21,101% (inactive),92,85,87,90,58,89,79,124,120
c1ccc(-c2n[nH]c3c2oc2ccccc23)cc1,99% (inactive),90,96,77,115,93,53,31,39,4
CCN(CC)CCCCN1c2ccccc2Oc2ccc(Cl)cc21,114% (inactive),114,124,102,140,122,97,140,141,103
Cc1cc2ncc(-c3ccccc3)nc2cc1C,106% (inactive),83,92,87,96,103,77,96,87,75
C[C@@H](N)[C@H]1CC[C@H](C(=O)Nc2ccncc2)CC1,103% (inactive),96,113,101,107,100,95,89,73,82
